Results filed as inconclusive are left out. Activity calls are given as the source filed them. Rule for the calls: active = hit-call score of the fitted dose curve at least 0.9, where 1 is the maximum; inconclusive = response in the unintended direction; inactive = score below 0.9.
These compounds were tested against human Vitamin D Receptor (VDR), VDR (gene 7421) (UniProt P11473) (assay: ATG_VDR_TRANS: Attagene TRANS-FACTORIAL HepG2 Assay for human Vitamin D Receptor (VDR) (AID 2283022)).
Summary of the method: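 HepG2 cells were transiently transfected with GAL4-UAS reporter units and a chimeric VDR-Gal4 construct, then dosed for 24 hours. Reporter mRNA was quantified by RT-PCR, fluorescent labeling, HpaI digestion and capillary electrophoresis; gain of signal analysed vs DMSO.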

Sequence of human Vitamin D Receptor (VDR), VDR (gene 7421) (P11473 whole entry, looked up, the tested form may be a part): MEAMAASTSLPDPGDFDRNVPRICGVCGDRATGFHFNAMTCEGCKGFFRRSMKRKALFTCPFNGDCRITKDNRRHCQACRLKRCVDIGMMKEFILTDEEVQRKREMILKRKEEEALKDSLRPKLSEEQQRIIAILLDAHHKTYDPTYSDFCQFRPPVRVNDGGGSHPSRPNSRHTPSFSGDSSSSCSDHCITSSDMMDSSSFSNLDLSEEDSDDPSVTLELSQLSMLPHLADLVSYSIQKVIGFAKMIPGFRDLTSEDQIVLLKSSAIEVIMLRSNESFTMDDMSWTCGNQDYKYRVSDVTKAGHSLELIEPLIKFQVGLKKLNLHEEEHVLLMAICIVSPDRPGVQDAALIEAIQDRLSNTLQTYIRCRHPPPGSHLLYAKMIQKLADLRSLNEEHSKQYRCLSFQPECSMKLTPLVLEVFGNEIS

Row | SMILES | outcome
1 | O=S(=O)(O)c1ccc(Nc2nc(Nc3ccc(C=Cc4ccc(Nc5nc(Nc6ccc(S(=O)(=O)O)cc6)nc(N(CCO)CCO)n5)cc4S(=O)(=O)O)c(S(=O)(=O)O)c3)nc(N(CCO)CCO)n2)cc1 | inactive
2 | COc1nccnc1CC(C)C | inactive
3 | NC(=O)Nc1ccccc1 | inactive
4 | CCCCOCCOCCOC(C)=O | inactive
5 | O=C1CCCCC1C1CCCCC1 (stereo unspecified) | inactive
6 | Cc1cc(C)n(CO)n1 | inactive

Source: PubChem BioAssay (EPA / NIEHS)
